Measured values as given in PubChem BioAssay.
For some assays here: Entries with a potency or affinity are not part of this list. Results filed as inconclusive are left out. The list shows a part of the results. Calls of active or inactive are those of the source. Unless noted, how the calls were made is not given here.

Experiments:
[1] = DNA binders by acridine orange displacement, dose response, counter-screen for EWS/Fli inhibitor project, biochemical, fluorescence polarization, cherry-pick (AID 720586;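 active means fitted curve reaches a 35% signal fall AC35 below twice the sample's top valid tested dose, actives reach about 48 µM in these data; inactive means the rest, including activity in the rising direction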;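 further: 0% = neutral control median and -100% = 10 µM mitoxantrone control median; lower polarization ratio signals compound binding to DNA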)
[2] = cytotoxicity in IOSE-T80 ovarian epithelial cells, dose response, selectivity assay for PAX8 inhibitor project, cell-based, cherry-pick (AID 687032;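 active means fitted half-maximal concentration for viability loss no higher than twice the top valid dose, in every repeat run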;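 further: cells exposed to compound for 96 h before reading; 0% = neutral control wells and -100% = 2 µM mitoxantrone kill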)
[3] = inhibitors of CMV-promoter luciferase reporter, dose response, counter-screen for Pax8 inhibitor project, cell-based, HEK293, luminescence, dry powder (AID 743020;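 active means signal-lowering compounds whose fitted half-maximal concentration is at or below twice the top tested dose in every run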;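 further: HEK293 cells stably expressing the CMV luciferase reporter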)
[4] = non-specific cell cytotoxicity, dose response, cytotoxicity control for PAX8 inhibitor project, plate reader, dry powder samples (AID 743021)
[5] = HepG2 cell cytotoxicity, dose response, cytotoxicity control, plate reader, cherry-pick, antagonist series (AID 743416);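 further: 0% = neutral control wells and -100% = positive control wells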
[6] = NIH:OVCAR-3 ovarian cancer cell cytotoxicity, dose response, PAX8 inhibitor project, plate reader, dry powder samples (AID 743044); details: max activity: at 35 µM, hits give low values unless noted
[7] = IOSE-T80 ovarian epithelial cell cytotoxicity, dose response, cytotoxicity control for PAX8 inhibitor project, plate reader, dry powder samples (AID 743045);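 further: 0% = neutral control median and -100% = positive control median; more negative values mean more cell killing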
[8] = A2780 ovarian cancer cell cytotoxicity, dose response, cytotoxicity control, plate reader, dry powder samples (AID 743046);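 further: 0% = neutral control wells and -100% = cytotoxic reference compound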
[9] = IGROV1 ovarian cancer cell cytotoxicity, dose response, PAX8 inhibitor project, plate reader, dry powder samples (AID 743043);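 further: more negative means fewer viable cells or more cytotoxicity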
[10] = cytotoxicity in OVCAR8 ovarian cancer cells, dose response, PAX8 project, cell-based, plate reader, dry powder samples (AID 743197)
[11] = A549 cell cytotoxicity, dose response, cytotoxicity control, plate reader, cherry-pick, antagonist series (AID 743412);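 further: 0% = neutral control wells and -100% = positive control wells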

CN(CCO)c1ccc(/C=N/Nc2nncc3ccccc23)cc1
inactive: AC35 [1]

O=C(CN1C(=O)c2ccccc2S1(=O)=O)c1ccc2c(c1)OCCO2
inactive: outcome [2] | outcome [3] | outcome [4] | outcome [5]

COC(=O)C[C@@H]1CC[C@@H]2[C@H](COc3ccc(NC(=O)c4cccc(F)c4)cc3C(=O)N2C)O1
inactive: AC35 [1]

C[C@H]1CN([C@@H](C)CO)C(=O)Cc2cc(NC(=O)C3CC3)ccc2O[C@H]1CN(C)S(=O)(=O)c1ccc(Cl)cc1
inactive: AC35 [1]

COc1cc(-c2cnc3c(NC=O)cc(-c4cccc(NC(C)=O)c4)cn23)cc(OC)c1OC
inactive: outcome [2] | outcome [4]

Cc1ccc(S(=O)(=O)Nc2ccc3c(c2)C(=O)N([C@@H](C)CO)C[C@@H](C)[C@@H](CN(C)Cc2ccc(C(=O)Nc4ccccc4N)cc2)O3)cc1
inactive: AC35 [1]

C[C@H]1CCCCO[C@H](CN(C)C(=O)Nc2cccc3ccccc23)[C@@H](C)CN([C@@H](C)CO)C(=O)c2cc(NS(=O)(=O)c3ccc(Cl)cc3)ccc2O1
inactive: outcome [2] | outcome [3] | outcome [4] | max activity [6] -25.9% | outcome [7] | outcome [8]

COc1ccc(S(=O)(=O)N(C)C[C@@H]2OCCCC[C@H](C)Oc3ccc(NS(=O)(=O)c4ccccc4)cc3C(=O)N([C@H](C)CO)C[C@H]2C)cc1
inactive: outcome [2] | outcome [3] | outcome [4] | outcome [7] | outcome [8]

O=C(Nc1ccc(F)cc1)N1CC(=O)N2[C@@H](CO)[C@H](c3ccc(-c4ccc(F)cc4)cc3)[C@@H]2C1
inactive: outcome [2] | outcome [4] | outcome [9] | outcome [8]

C[C@@H]1CCCCO[C@H](CN(C)Cc2ccc(Cl)c(Cl)c2)[C@@H](C)CN([C@@H](C)CO)C(=O)c2cc(NC(=O)Nc3ccccc3)ccc2O1
inactive: outcome [2] | outcome [4] | outcome [9] | max activity [6] 15.8% [at 0.26 µM, hits give low values] | outcome [7] | outcome [8] | outcome [10]

N#C[C@@H]1[C@H](c2ccc(C#Cc3cccc(F)c3)cc2)[C@@H](CO)N1C(=O)C1CCCC1
inactive: outcome [11]

C[C@@H]1CN([C@@H](C)CO)C(=O)c2cc(NC(=O)c3ccccc3)ccc2O[C@@H](C)CCCCO[C@@H]1CN(C)Cc1ccc(C(F)(F)F)cc1
inactive: outcome [3] | outcome [4] | outcome [9] | outcome [7] | outcome [8]

C[C@H]1CCCCO[C@@H](CN(C)Cc2ccc(C(F)(F)F)cc2)[C@@H](C)CN([C@@H](C)CO)C(=O)c2cc(NC(=O)c3ccccc3)ccc2O1
inactive: outcome [3] | outcome [4] | outcome [7] | outcome [8]

COc1ccc(S(=O)(=O)Nc2ccc3c(c2)C(=O)N([C@@H](C)CO)C[C@H](C)[C@@H](CN(C)Cc2ccc(C(F)(F)F)cc2)OCCCC[C@H](C)O3)cc1
inactive: outcome [3] | outcome [4] | outcome [7] | outcome [8]

CCN(CC(=O)Nc1c(F)cccc1F)C(=O)c1cc(S(=O)(=O)N(C)C)ccc1N1CCCC1
inactive: outcome [3] | outcome [4] | outcome [6] | outcome [7] | outcome [8]

C=C1C(=O)C2=CC1CCC(=O)C1(C)CCC(OC(C)=O)C(C)(C)C1CC2O (stereo not drawn)
inactive: outcome [4]

C[C@H]1CCCCO[C@H](CN(C)Cc2ccc(C(F)(F)F)cc2)[C@@H](C)CN([C@@H](C)CO)C(=O)c2cc(NS(=O)(=O)c3ccc(Cl)cc3)ccc2O1
inactive: outcome [3] | outcome [4] | max activity [6] 16.3% [at 1 µM, hits give low values] | outcome [7] | outcome [8]

C[C@H](CO)N1C[C@H](C)[C@H](CN(C)Cc2ccc(C(F)(F)F)cc2)OCCCC[C@H](C)Oc2ccc(NS(=O)(=O)c3ccccc3)cc2C1=O
inactive: outcome [3] | outcome [7] | outcome [8]

C[C@H]1CCCCO[C@H](CN(C)Cc2ccc(C(F)(F)F)cc2)[C@@H](C)CN([C@@H](C)CO)C(=O)c2cc(NC(=O)c3ccccc3)ccc2O1
inactive: outcome [3] | outcome [4] | outcome [7] | outcome [8] | outcome [10]

C=C(C(=O)c1ccccc1)C(C(=C)C(=O)c1ccccc1)c1ccc(OC)cc1
inactive: outcome [4]

COc1cccc(-c2ccc([C@H]3[C@@H](CO)N(C(=O)Cc4ccccc4)[C@H]3C#N)cc2)c1
inactive: outcome [3] | outcome [4] | outcome [9] | outcome [7] | outcome [10]

C#CCN(C[C@@H]1[C@@H](OC(=O)NCC2CCCCC2)[C@@H](OC(=O)NCC2CCCCC2)Cn2c(=O)ccc(=O)n21)S(=O)(=O)c1ccc(C)cc1
inactive: outcome [4]

C[C@H]1CN([C@@H](C)CO)C(=O)c2cc(NS(=O)(=O)c3ccccc3)ccc2O[C@@H]1CN(C)Cc1ccc(Oc2ccccc2)cc1
inactive: outcome [3] | outcome [4] | outcome [9] | max activity [6] -20.4% [at 8 µM, hits give low values] | outcome [7] | outcome [10]

C[C@@H]1CCCCO[C@@H](CN(C)S(=O)(=O)c2ccc(Cl)cc2)[C@H](C)CN([C@H](C)CO)C(=O)c2cc(NS(=O)(=O)c3ccc(F)cc3)ccc2O1
inactive: outcome [3] | outcome [4] | max activity [6] 22.4% [at 2.1 µM, hits give low values] | outcome [7] | outcome [8] | outcome [10]

Cc1ccc(S(=O)(=O)N(C)C[C@H]2Oc3cc(C#Cc4ccncc4)ccc3S(=O)(=O)N([C@@H](C)CO)C[C@@H]2C)cc1
inactive: outcome [3] | outcome [4] | outcome [9] | outcome [7] | outcome [8]

C[C@H]1CN([C@@H](C)CO)C(=O)Cc2cc(NC(=O)NC3CCCCC3)ccc2O[C@H]1CN(C)S(=O)(=O)c1ccc(Cl)cc1
inactive: outcome [3] | outcome [4] | outcome [9] | outcome [7] | outcome [8] | outcome [10]

COc1ccc(CCNc2nnc(Sc3nnnn3-c3ccccc3)s2)cc1OC
inactive: outcome [4]

Cc1ccccc1CNC(=O)C1CCCN(c2nnc(C)c3c(C)n(-c4ccccc4)nc23)C1 (stereo not drawn)
inactive: outcome [3] | outcome [4] | outcome [8]

Cc1ccc(S(=O)(=O)Nc2ccc3c(c2)CC(=O)N([C@H](C)CO)C[C@H](C)[C@H](CN(C)S(=O)(=O)c2ccc(F)cc2)O3)cc1
inactive: outcome [3] | outcome [4] | outcome [9] | outcome [7] | outcome [8] | outcome [10]

COc1ccc(C(=O)c2ccc(Cl)c([N+](=O)[O-])c2)cc1
inactive: outcome [4]

Cc1nc2sc(C(c3ccco3)N3CCN(C(c4ccccc4)c4ccccc4)CC3)c(O)n2n1 (stereo not drawn)
inactive: outcome [3] | outcome [4] | outcome [7] | outcome [8]

Cc1ccc(S(=O)(=O)CC(CN2CCCCC2)N2CCCCC2)cc1 (stereo not drawn)
inactive: outcome [3] | outcome [4] | outcome [6] | outcome [7] | outcome [8]

Cc1noc(C)c1S(=O)(=O)N(C)C[C@H]1OCCCC[C@@H](C)Oc2ccc(NS(=O)(=O)c3ccc(Cl)cc3)cc2C(=O)N([C@@H](C)CO)C[C@@H]1C
inactive: outcome [3] | outcome [4] | outcome [9] | outcome [7]

Cc1ccsc1/C=N/Nc1cccc(C(=O)O)c1
inactive: outcome [3] | outcome [4] | outcome [5]

C[C@@H]1CN([C@@H](C)CO)C(=O)Cc2cc(NS(=O)(=O)c3ccc(Cl)cc3)ccc2O[C@H]1CN(C)Cc1ccc(Oc2ccccc2)cc1
inactive: outcome [3] | outcome [4] | outcome [7] | outcome [8]

O=C1CN(C(=O)Cn2ncc(Cl)c(Cl)c2=O)c2ccccc2N1
inactive: outcome [4]

COc1cccc(N2CCN(C(=O)c3ccc(CS(=O)c4ccccc4Cl)o3)CC2)c1 (stereo not drawn)
inactive: outcome [4]

O=C1c2cccc3cc([N+](=O)[O-])cc(c23)C(=O)N1CCN1CCCC1
inactive: outcome [4]

C[C@H](CO)N1C[C@H](C)[C@H](CN(C)S(=O)(=O)c2ccc(Cl)cc2)OCCCC[C@H](C)Oc2ccc(NC(=O)Nc3ccc(C(F)(F)F)cc3)cc2C1=O
inactive: outcome [3] | outcome [9] | outcome [7] | outcome [10]

O=C(Nc1cccc(-c2ccc(N3CCCCC3)nn2)c1)C(F)(F)F
inactive: outcome [4]

COc1ccc(-c2ccc(C3[C@@H]4CN(C(=O)Nc5cccc(F)c5)C[C@H]3N4)cc2)cc1 (stereo partly drawn)
inactive: outcome [3] | outcome [7] | outcome [8]

C[C@@H]1CCCCO[C@H](CN(C)C(=O)C2CCCCC2)[C@@H](C)CN([C@@H](C)CO)C(=O)c2cc(NC(=O)Nc3ccc(F)cc3)ccc2O1
inactive: outcome [3] | outcome [4] | outcome [7]

C[C@@H]1CN([C@H](C)CO)C(=O)c2cc(NS(=O)(=O)c3ccc(Cl)cc3)ccc2O[C@@H](C)CCCCO[C@@H]1CN(C)Cc1ccccc1
inactive: outcome [3] | outcome [9] | max activity [6] 22% [at 1 µM, hits give low values] | outcome [7] | outcome [8] | outcome [10]

CCCn1c(C)cc(C(=O)CN2C(=O)c3ccccc3S2(=O)=O)c1C
inactive: outcome [3] | outcome [4] | outcome [9] | outcome [6] | outcome [8] | outcome [5]

N#C[C@@H]1[C@H](c2ccc(C#CC3CCCCC3)cc2)[C@H](CO)N1S(=O)(=O)c1ccccc1
inactive: outcome [3] | outcome [4] | outcome [7] | outcome [8] | outcome [10]

C[C@H](CO)N1C[C@H](C)[C@H](CN(C)S(=O)(=O)c2ccc(Cl)cc2)OCCCC[C@H](C)Oc2ccc(NS(=O)(=O)c3ccc(F)cc3)cc2C1=O
inactive: outcome [3] | outcome [4] | outcome [9] | max activity [6] 20.8% | outcome [7] | outcome [10]

C[C@H](O)[C@@H]1CN2CCc3c([nH]c4ccc(-c5ccc6c(c5)OCO6)cc34)[C@@H]2C[C@@H]1N(C)C(=O)NC1CCCCC1
inactive: outcome [4]

CCCC1=Nc2cc(C(=O)NCCCOCC)ccc2Sc2ccccc21
inactive: outcome [4]

C[C@@H]1CCCCO[C@@H](CN(C)C(=O)Nc2cccc3ccccc23)[C@H](C)CN([C@H](C)CO)C(=O)c2cc(NS(=O)(=O)c3ccc(F)cc3)ccc2O1
inactive: outcome [3] | outcome [4] | max activity [6] 12.2% [at 0.26 µM, hits give low values] | outcome [7] | outcome [8]

COc1cc(-c2cnc3c(NC=O)cc(-c4ccccc4)cn23)cc(OC)c1OC
inactive: outcome [4]

Cc1cc(C2=NNC(=NC3CC3)SC2)c(C)n1-c1ccccc1F
inactive: outcome [4]

Cc1c(Nc2cc(Cl)c3nonc3c2[N+](=O)[O-])c(=O)n(-c2ccccc2)n1C
inactive: outcome [4]
